According to PMC10668032, “Altered binding affinity of SIX1-Q177R correlates with enhanced WNT5A and WNT pathway effector expression in Wilms tumor”:
Over roughly 33,000 sequences, “e-score” has its median near -0.05; the highest 2% begin near 0.38. The sample holds the highest values, similar sequences and a random draw of the others, so the mix is not that of the screen.

Molecular target: T1, SIX1-Q177R homeodomain (human, UniProt Q15475 108-198, Q177R)
T1 sequence: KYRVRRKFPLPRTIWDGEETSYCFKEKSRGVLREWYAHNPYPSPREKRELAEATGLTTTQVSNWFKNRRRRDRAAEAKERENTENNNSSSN
Assay: universal protein binding microarray; Universal all-10-mer PBM (8x60K, AMADID 030236), 300 nM GST-tagged protein, Alexa Fluor 488 anti-GST; buffer, salt, pH and temperature not stated (as in Berger); high values mean tight binding
Details: protein: ivt; tags: N-terminal GST; dsDNA, one strand shown
Outline: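 Homeodomains carrying a GST tag were produced by in vitro transcription/translation, then quantified by anti-GST western blot against a recombinant GST standard curve. Duplicate applications at 300 nM final concentration were made to universal 'all 10-mer' protein binding microarrays in 8×60K format. The Universal PBM Analysis Suite was used to express binding as 8-mer E-scores.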

Sequence	binding signal [E-score]
ACACTAGG	0.381 ± 0.0153
GCTACACC	0.473 ± 0.00658
GGGTCAGA	0.196 ± 0.0143
TACACGAA	0.3773 ± 0.000856
GTGTGGCA	0.246 ± 0.0251
AGTGGTAG	0.157 ± 0.00503
CACCATCC	0.252 ± 0.00467
ACACAACA	0.268 ± 0.0457
GGACACGA	0.356 ± 0.0172
GTCGTACA	0.26 ± 0.00478
CGCGACCC	0.169 ± 0.0418
CCCGGGTC	0.335 ± 0.0417
CACCTTAG	0.286 ± 0.00858
ACCTGGGA	0.186 ± 0.00272
AGGGACAC	0.402 ± 0.019
ACCACGGA	0.178 ± 0.0145
ATTGTGTC	0.219 ± 0.0744
GTAGTGTA	0.427 ± 0.00906
GGGTCCAA	0.218 ± 0.025
ATACACCC	0.46 ± 0.00688
ATACGGGG	0.171 ± 0.0145
AGTGTTAG	0.394 ± 0.00412

Sequence	binding signal [E-score]
ATTGACCC	0.167 ± 0.0261
CGTGTGGA	0.159 ± 0.00165
CAACGCCA	0.175 ± 0.0166
CACTCATG	0.244 ± 0.00471
ACCCGAGT	0.259 ± 0.0341
CACCAATA	0.276 ± 0.0342
GCACCACA	0.154 ± 0.00776
AGAAGGGG	0.223 ± 0.00875
GATACCCA	0.3616 ± 0.000587
GGCGAGGA	0.174 ± 0.0324
AACACGAA	0.305 ± 0.0107
GACTACAC	0.428 ± 0.0046
GAGTGTGC	0.184 ± 0.00494
CACCACAG	0.322 ± 0.0259
GCGTACCC	0.237 ± 0.0376
CTCCCGGC	0.152 ± 0.0261
GGAGACAC	0.397 ± 0.0125
CAGAAGGG	0.157 ± 0.0162
TGAACACA	0.173 ± 0.0727
AGTAGGTG	0.279 ± 0.025
AGGACACG	0.349 ± 0.0239
ATGGAGTG	0.274 ± 0.0146

Sequence	binding signal [E-score]
CCAGCTGG	0.263 ± 0.0674
GGAAACAC	0.374 ± 0.004
CACACTTA	0.204 ± 0.00443
ATTACACA	0.291 ± 0.00197
ATGCGACA	0.198 ± 0.03
ATGACCCG	0.2 ± 0.00637
CAACCCCC	0.242 ± 0.0559
GGTTAAAC	0.183 ± 0.0367
AGGGGTAG	0.269 ± 0.00879
CCGTGTTA	0.4236 ± 0.00253
ACGGACAC	0.41 ± 0.0174
ACCCTAGA	0.176 ± 0.00214
CCCGATCC	0.2392 ± 0.00171
CCGAGCAC	0.178 ± 0.0032
ATCCCGGG	0.209 ± 0.0458
CGAACACA	0.215 ± 0.0469
ATACCACC	0.25 ± 0.00441
ACACGCTA	0.383 ± 0.0134
ATACGCCA	0.151 ± 0.00585
TACACCCA	0.4707 ± 0.00252
ACACCCTG	0.4727 ± 0.000955
CAGAGCAC	0.19 ± 0.0352

Sequence	binding signal [E-score]
CTGTGTAA	0.153 ± 0.011
ACAGGGTG	0.222 ± 0.00416
AAACACCA	0.454 ± 0.0052
CCCCATAG	0.209 ± 0.0311
GTGGACAC	0.419 ± 0.0259
CACGCGCA	0.212 ± 0.0332
ACACACTA	0.267 ± 0.012
AGGTGGTG	0.287 ± 0.0143
GACTCCTA	0.2147 ± 0.000728
ACTTTACA	0.228 ± 0.0604
CCCCAAGG	0.218 ± 0.0124
CACCCACC	0.252 ± 0.0101
CGGAGTGA	0.216 ± 0.008
ACACGCCT	0.416 ± 0.0145
GTACTGAC	0.172 ± 0.0189
AAAGACAC	0.425 ± 0.0124
CTACACAC	0.297 ± 0.0318
GGGACACA	0.232 ± 0.0537
GAACACAC	0.319 ± 0.0348
CTTACACC	0.478 ± 0.00815
CGCACCCA	0.193 ± 0.0349
CCCGCTGA	0.159 ± 0.0401
